In PubChem BioAssay (NCI) one finds growth data, which are given here for 13 compounds.

Molecules are shown by their SMILES. Values joined by “and” are separate entries in the source; they are usually repeats but may differ in a detail not shown here. Equal entries are not always repeated. About 83,000 compounds went through this panel and 20% of them were active in at least one assay; those are over-represented in the sample as a whole.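 Testing used 96-well plates and a 48-hour single-concentration exposure. Example: -40 means 40% of the starting cells died.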 Active and inactive are the calls of the source. The calls were made as follows: active = growth percent below 10; inactive = the rest.

Common to all, as to assay: NCI-60 one-dose screen, 48 h (100 = growth as untreated, 0 = no growth, -100 = all killed)
Experiment [1] deals with NCI-H226 lung. The conditions noted are these: 10 µM unless noted.
Experiment [2] concerns NCI-H322M lung. The conditions noted are these: 10 µM unless noted.
The test system of experiment [3] is HOP-62 NSCLC. The conditions noted are these: 10 µM unless noted.
The subject of experiment [4] is HOP-92 NSCLC. Conditions: 10 µM.
Experiment [5] deals with NCI-H522 lung. The conditions noted are these: 10 µM.
Experiment [6] relates to 786-0 renal. Conditions: 10 µM unless noted.
The test system of experiment [7] is A549/ATCC NSCLC. The conditions noted are these: 10 µM unless noted.
Experiment [8] has as its system COLO 205 colon. Conditions: 10 µM unless noted.
Experiment [9] has as its system NCI-H460 lung. Conditions: 10 µM unless noted.

Turning to `CCOC(=O)c1c(C)cc(=O)oc1C`, the growth in experiment [1] is 96.8% (inactive); in experiment [2], 110% (inactive); in [3] it was 97.2% (inactive); in experiment [4], 80.7% (inactive); in experiment [5], 115% (inactive); in experiment [6], 103% (inactive).

As to `CC(=O)Nc1ccc(S(N)(=O)=O)cc1`, the growth was 107% (inactive) and 102% (inactive) in [1]; 113% (inactive) and 92.5% (inactive) in [2]; 89.4% (inactive) and 103% (inactive) in experiment [3]; 96.6% (inactive) in experiment [4]; 98.3% (inactive) and 80.4% (inactive) in [5]; 96% (inactive) and 103% (inactive) in experiment [7]. Also, in [6], the growth was 97.9% (inactive) and 94.5% (inactive).

For the compound `O=CN1CCCCC1`, the growth in experiment [1] is 105% (inactive); in experiment [2] it was 99.4% (inactive); in experiment [3] it was 102% (inactive); in experiment [4], 120% (inactive); in experiment [5] it was 104% (inactive); in [6], 102% (inactive).

With `ClCCOCCOc1ccc(C2CCCCC2)cc1`, the growth was 92.4% (inactive) in experiment [1]; 121% (inactive) in experiment [2]; 92.3% (inactive) in [3]; 87.9% (inactive) in [4]; 93.8% (inactive) in [5]; 86.6% (inactive) in experiment [7]. For the same compound, the growth in [6] is 88.8% (inactive); in [8] it was 111% (inactive).

`O=C1OC(C(O)C(O)CO)C(O)=C1O` (stereo not given): the growth is 100% (inactive) in experiment [1]; 111% (inactive) and 97.3% (inactive) in experiment [2]; 94.4% (inactive) and 88.1% (inactive) in [3]; 96.8% (inactive) and 112% (inactive) in [9]; 89.5% (inactive) in [4]; 8.89% (active) and 80% (inactive) in [5]. Besides, the growth in experiment [6] was 95% (inactive) and 97.2% (inactive).

For `NC1CCC(C(=O)O)CC1` (stereo not given), the growth was 104% (inactive) and 99.6% (inactive) in experiment [1]; 117% (inactive) and 105% (inactive) in experiment [2]; 100% (inactive) and 91.2% (inactive) in experiment [3]; 98.9% (inactive) and 104% (inactive) in experiment [9]; 83.3% (inactive) and 91.7% (inactive) in [4]; 97.4% (inactive) and 96% (inactive) in [5]. For the same compound, the growth in experiment [6] was 102% (inactive) and 103% (inactive).

Turning to `Oc1ccc(Cc2ccccc2Cl)c(O)c1`, the growth in [2] was 86.5% (inactive); in experiment [3], 91.9% (inactive); in [4], 89.4% (inactive); in experiment [5], 94.7% (inactive); in experiment [6], 102% (inactive).

For `CC1CCC(C(C)C)C(NNC(N)=O)C1` (stereo not given), the growth was 102% (inactive) in experiment [1]; 102% (inactive) in experiment [2]; 100% (inactive) in experiment [3]; 91.5% (inactive) in experiment [4]; 94.9% (inactive) in [5]; 106% (inactive) in experiment [6]. Besides, the growth in [8] was 110% (inactive).

Take `O=c1n(CC2CO2)c(=O)n(CC2CO2)c(=O)n1CC1CO1` (stereo not given): the growth in experiment [1] is 80.1% (inactive); in [2], 70.4% (inactive); in [3], 57% (inactive); in [4], 75.9% (inactive); in experiment [5] it was 45.1% (inactive); in [6], 44.7% (inactive). In addition, in experiment [8], the growth was 74.8% (inactive).

As for `OCC1OC(O)C(O)C(O)C1O` (stereo not given), the growth in experiment [1] is 113% (inactive); in experiment [2], 155% (inactive); in experiment [3] it was 98.9% (inactive); in experiment [9], 100% (inactive); in experiment [4], 85.9% (inactive); in experiment [5], 85.7% (inactive). Moreover, the growth in experiment [6] was 110% (inactive).

For `CN(C)c1ccc(/C=C\C(=O)c2ccccc2)cc1`, the growth is 92.6% (inactive) and 98.6% (inactive) and 101% (inactive) in experiment [1]; 97.2% (inactive) and 103% (inactive) and 88.5% (inactive) in experiment [2]; 102% (inactive) and 101% (inactive) in experiment [3]; 102% (inactive) and 99.8% (inactive) and 104% (inactive) in experiment [9]; 103% (inactive) and 99.8% (inactive) and 86.1% (inactive) in [4]; 64.3% (inactive) and 60.4% (inactive) and 52.7% (inactive) in experiment [5]. For the same compound, the growth in [6] was 90.9% (inactive) and 89.7% (inactive) and 80.8% (inactive); in [8] it was 104% (inactive) and 99.2% (inactive).

On to `N#CC(C#N)N=Nc1ccc(Cl)cc1`, for which the growth in experiment [1] is 75.1% (inactive); in [2], 93.2% (inactive); in experiment [3], 84.9% (inactive); in experiment [4], -15.1% (active); in experiment [5], -12.4% (active); in [6], 59% (inactive).

For the compound `CC[C@H](CC[C@@H](C)[C@H]1CC[C@H]2[C@@H]3CC=C4C[C@@H](O)CC[C@]4(C)[C@H]3CC[C@]12C)C(C)C`, the growth in experiment [1] was 99.6% (inactive) and 101% (inactive); in experiment [2], 92.6% (inactive) and 103% (inactive); in [3], 108% (inactive) and 101% (inactive); in experiment [9] it was 105% (inactive) and 107% (inactive); in experiment [4], 83.5% (inactive); in experiment [5], 18.7% (inactive) and 97% (inactive). Moreover, the growth is 102% (inactive) in [7]; 95.3% (inactive) and 106% (inactive) in experiment [6]; 103% (inactive) and 107% (inactive) in experiment [8].
